According to ChEMBL document CHEMBL1961873, “Compounds: GSK PKIS; Assays: Nanosyn kinase panel” (2012):

Columns and labels:
[1] = target: T1, Tyrosine-protein kinase receptor TYRO3 (Homo sapiens) (UniProt Q06418); conditions: at 1 µM
T1 sequence (whole entry): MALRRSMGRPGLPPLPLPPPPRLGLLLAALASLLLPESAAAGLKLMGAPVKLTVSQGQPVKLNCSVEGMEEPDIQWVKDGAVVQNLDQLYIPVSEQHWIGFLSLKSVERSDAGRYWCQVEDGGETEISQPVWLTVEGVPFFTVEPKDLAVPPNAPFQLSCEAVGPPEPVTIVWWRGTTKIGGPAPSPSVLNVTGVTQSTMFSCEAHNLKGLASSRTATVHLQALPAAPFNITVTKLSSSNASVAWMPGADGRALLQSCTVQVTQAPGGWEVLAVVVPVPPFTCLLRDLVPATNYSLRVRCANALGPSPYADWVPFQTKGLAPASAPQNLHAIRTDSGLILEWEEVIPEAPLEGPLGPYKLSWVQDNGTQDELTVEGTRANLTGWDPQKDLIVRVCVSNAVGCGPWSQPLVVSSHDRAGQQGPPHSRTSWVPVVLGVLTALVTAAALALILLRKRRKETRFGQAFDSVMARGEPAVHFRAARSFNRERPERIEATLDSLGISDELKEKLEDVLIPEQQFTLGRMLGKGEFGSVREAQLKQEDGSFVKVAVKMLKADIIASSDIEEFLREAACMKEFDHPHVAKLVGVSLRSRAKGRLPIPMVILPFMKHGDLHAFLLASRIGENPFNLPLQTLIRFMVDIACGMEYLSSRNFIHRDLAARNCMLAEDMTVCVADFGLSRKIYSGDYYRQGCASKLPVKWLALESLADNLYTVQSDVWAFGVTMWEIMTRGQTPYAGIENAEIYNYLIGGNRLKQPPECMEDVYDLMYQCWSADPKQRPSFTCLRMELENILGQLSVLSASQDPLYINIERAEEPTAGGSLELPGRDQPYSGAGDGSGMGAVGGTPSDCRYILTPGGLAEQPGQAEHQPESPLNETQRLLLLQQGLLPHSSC

[2] = target: Tyrosine-protein kinase Yes (Homo sapiens) (UniProt P07947); conditions: at 0.1 µM
Tyrosine-protein kinase Yes (Homo sapiens), sequence (P07947 2-543 limits assumed): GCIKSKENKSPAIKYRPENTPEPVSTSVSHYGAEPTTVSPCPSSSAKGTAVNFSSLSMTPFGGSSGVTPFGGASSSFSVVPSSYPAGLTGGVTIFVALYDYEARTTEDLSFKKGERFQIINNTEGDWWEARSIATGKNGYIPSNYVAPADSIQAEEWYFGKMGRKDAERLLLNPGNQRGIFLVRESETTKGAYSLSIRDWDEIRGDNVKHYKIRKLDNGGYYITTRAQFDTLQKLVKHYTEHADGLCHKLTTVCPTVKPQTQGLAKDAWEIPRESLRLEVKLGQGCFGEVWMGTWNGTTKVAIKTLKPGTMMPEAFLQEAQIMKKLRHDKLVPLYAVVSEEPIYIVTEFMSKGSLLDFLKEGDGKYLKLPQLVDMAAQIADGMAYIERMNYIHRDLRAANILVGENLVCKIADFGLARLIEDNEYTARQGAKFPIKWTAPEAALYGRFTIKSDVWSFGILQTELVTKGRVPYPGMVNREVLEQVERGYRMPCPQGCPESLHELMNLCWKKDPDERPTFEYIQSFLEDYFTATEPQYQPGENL

[3] = target: Tyrosine-protein kinase Yes (Homo sapiens) (UniProt P07947); conditions: at 1 µM
[4] = target: T2, Tyrosine-protein kinase ZAP-70 (Homo sapiens) (UniProt P43403); conditions: at 0.1 µM
T2 sequence (whole entry): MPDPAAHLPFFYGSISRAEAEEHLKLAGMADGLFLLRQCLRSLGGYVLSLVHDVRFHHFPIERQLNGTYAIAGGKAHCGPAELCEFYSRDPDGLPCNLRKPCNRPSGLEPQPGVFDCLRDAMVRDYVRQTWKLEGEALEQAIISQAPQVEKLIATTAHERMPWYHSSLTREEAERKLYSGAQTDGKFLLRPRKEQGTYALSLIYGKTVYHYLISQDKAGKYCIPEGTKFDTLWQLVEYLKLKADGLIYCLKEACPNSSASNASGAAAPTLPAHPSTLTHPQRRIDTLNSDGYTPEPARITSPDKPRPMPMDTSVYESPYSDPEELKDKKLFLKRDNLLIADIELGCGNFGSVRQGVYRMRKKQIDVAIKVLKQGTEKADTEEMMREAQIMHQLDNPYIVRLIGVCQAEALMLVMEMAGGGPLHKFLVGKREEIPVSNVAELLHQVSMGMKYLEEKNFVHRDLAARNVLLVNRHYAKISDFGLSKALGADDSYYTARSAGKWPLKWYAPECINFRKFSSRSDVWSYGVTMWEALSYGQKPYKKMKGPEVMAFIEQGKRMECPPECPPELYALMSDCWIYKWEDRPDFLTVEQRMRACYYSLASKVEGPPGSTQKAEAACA

[5] = target: T2, Tyrosine-protein kinase ZAP-70 (Homo sapiens); conditions: at 1 µM
[6] = target: Serine/threonine-protein kinase B-raf (Homo sapiens) (UniProt P15056); conditions: at 0.1 µM
Serine/threonine-protein kinase B-raf (Homo sapiens), sequence (P15056 whole entry): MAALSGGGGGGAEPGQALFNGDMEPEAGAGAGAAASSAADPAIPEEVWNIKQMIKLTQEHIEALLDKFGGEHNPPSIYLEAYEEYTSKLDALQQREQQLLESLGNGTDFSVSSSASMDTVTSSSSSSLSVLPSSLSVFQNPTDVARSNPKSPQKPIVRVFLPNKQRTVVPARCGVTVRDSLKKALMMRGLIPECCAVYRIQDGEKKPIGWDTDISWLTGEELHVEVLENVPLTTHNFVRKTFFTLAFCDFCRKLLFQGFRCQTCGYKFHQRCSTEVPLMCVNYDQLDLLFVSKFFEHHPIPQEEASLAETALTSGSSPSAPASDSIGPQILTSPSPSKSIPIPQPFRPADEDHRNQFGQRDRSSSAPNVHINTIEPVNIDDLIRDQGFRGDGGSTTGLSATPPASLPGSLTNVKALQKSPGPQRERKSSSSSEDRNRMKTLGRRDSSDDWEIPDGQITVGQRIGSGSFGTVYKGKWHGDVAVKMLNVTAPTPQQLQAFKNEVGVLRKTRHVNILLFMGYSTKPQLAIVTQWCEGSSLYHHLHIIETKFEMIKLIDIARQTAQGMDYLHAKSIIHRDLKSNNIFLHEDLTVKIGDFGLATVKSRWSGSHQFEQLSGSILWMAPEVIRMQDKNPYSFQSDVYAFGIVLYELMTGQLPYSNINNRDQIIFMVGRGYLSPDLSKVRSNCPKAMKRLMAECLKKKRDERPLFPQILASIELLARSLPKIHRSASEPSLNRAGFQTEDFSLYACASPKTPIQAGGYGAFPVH

[7] = target: Serine/threonine-protein kinase B-raf (Homo sapiens) (UniProt P15056); conditions: at 1 µM
[8] = system: Serine/threonine-protein kinase B-raf (Homo sapiens), P15056 [V600E]; conditions: at 0.1 µM
Serine/threonine-protein kinase B-raf (Homo sapiens), P15056 [V600E], sequence (P15056 whole entry V600E): as the sequence (P15056 whole entry) above, with V600E counted along it

[9] = system: Serine/threonine-protein kinase B-raf (Homo sapiens), P15056 [V600E]; conditions: at 1 µM
[10] = target: RAF proto-oncogene serine/threonine-protein kinase (Homo sapiens) (UniProt P04049); conditions: at 0.1 µM
RAF proto-oncogene serine/threonine-protein kinase (Homo sapiens), sequence (P04049 whole entry): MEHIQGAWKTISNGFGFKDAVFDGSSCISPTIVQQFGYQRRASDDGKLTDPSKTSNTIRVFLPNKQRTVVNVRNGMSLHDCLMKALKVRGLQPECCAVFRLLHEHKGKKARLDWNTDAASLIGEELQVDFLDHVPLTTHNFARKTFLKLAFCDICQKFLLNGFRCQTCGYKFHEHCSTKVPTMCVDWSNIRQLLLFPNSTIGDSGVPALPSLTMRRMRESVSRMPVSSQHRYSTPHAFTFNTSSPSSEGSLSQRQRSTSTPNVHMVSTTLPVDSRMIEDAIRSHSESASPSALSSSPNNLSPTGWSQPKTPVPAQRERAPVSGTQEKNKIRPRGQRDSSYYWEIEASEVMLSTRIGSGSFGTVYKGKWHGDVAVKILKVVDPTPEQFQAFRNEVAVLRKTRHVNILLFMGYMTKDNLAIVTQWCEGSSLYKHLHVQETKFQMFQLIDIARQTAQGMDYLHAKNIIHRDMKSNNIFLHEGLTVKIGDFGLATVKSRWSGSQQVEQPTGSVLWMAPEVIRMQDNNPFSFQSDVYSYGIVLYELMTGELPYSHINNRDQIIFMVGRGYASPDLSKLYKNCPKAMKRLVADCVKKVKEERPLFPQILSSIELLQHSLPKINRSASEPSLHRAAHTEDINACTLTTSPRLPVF

[11] = target: RAF proto-oncogene serine/threonine-protein kinase (Homo sapiens) (UniProt P04049); conditions: at 1 µM
[12] = target: T3, Interleukin-1 receptor-associated kinase 4 (Homo sapiens) (UniProt Q9NWZ3); conditions: at 0.1 µM
T3 sequence (whole entry): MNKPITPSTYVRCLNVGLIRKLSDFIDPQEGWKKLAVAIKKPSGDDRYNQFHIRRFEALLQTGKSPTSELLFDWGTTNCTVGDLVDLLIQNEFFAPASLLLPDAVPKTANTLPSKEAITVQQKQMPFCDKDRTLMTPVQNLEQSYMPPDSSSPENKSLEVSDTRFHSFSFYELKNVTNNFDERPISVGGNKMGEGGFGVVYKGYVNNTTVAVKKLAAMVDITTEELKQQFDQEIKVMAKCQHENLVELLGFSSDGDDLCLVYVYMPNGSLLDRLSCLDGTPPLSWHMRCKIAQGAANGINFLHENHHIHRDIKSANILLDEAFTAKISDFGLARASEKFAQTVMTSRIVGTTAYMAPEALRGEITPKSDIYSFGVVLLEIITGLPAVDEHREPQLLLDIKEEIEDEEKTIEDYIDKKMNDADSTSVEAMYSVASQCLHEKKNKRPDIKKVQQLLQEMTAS

[13] = target: T3, Interleukin-1 receptor-associated kinase 4 (Homo sapiens); conditions: at 1 µM
[14] = target: Leucine-rich repeat serine/threonine-protein kinase 2 (Homo sapiens) (UniProt Q5S007); conditions: at 0.1 µM
Leucine-rich repeat serine/threonine-protein kinase 2 (Homo sapiens), sequence (Q5S007 whole entry): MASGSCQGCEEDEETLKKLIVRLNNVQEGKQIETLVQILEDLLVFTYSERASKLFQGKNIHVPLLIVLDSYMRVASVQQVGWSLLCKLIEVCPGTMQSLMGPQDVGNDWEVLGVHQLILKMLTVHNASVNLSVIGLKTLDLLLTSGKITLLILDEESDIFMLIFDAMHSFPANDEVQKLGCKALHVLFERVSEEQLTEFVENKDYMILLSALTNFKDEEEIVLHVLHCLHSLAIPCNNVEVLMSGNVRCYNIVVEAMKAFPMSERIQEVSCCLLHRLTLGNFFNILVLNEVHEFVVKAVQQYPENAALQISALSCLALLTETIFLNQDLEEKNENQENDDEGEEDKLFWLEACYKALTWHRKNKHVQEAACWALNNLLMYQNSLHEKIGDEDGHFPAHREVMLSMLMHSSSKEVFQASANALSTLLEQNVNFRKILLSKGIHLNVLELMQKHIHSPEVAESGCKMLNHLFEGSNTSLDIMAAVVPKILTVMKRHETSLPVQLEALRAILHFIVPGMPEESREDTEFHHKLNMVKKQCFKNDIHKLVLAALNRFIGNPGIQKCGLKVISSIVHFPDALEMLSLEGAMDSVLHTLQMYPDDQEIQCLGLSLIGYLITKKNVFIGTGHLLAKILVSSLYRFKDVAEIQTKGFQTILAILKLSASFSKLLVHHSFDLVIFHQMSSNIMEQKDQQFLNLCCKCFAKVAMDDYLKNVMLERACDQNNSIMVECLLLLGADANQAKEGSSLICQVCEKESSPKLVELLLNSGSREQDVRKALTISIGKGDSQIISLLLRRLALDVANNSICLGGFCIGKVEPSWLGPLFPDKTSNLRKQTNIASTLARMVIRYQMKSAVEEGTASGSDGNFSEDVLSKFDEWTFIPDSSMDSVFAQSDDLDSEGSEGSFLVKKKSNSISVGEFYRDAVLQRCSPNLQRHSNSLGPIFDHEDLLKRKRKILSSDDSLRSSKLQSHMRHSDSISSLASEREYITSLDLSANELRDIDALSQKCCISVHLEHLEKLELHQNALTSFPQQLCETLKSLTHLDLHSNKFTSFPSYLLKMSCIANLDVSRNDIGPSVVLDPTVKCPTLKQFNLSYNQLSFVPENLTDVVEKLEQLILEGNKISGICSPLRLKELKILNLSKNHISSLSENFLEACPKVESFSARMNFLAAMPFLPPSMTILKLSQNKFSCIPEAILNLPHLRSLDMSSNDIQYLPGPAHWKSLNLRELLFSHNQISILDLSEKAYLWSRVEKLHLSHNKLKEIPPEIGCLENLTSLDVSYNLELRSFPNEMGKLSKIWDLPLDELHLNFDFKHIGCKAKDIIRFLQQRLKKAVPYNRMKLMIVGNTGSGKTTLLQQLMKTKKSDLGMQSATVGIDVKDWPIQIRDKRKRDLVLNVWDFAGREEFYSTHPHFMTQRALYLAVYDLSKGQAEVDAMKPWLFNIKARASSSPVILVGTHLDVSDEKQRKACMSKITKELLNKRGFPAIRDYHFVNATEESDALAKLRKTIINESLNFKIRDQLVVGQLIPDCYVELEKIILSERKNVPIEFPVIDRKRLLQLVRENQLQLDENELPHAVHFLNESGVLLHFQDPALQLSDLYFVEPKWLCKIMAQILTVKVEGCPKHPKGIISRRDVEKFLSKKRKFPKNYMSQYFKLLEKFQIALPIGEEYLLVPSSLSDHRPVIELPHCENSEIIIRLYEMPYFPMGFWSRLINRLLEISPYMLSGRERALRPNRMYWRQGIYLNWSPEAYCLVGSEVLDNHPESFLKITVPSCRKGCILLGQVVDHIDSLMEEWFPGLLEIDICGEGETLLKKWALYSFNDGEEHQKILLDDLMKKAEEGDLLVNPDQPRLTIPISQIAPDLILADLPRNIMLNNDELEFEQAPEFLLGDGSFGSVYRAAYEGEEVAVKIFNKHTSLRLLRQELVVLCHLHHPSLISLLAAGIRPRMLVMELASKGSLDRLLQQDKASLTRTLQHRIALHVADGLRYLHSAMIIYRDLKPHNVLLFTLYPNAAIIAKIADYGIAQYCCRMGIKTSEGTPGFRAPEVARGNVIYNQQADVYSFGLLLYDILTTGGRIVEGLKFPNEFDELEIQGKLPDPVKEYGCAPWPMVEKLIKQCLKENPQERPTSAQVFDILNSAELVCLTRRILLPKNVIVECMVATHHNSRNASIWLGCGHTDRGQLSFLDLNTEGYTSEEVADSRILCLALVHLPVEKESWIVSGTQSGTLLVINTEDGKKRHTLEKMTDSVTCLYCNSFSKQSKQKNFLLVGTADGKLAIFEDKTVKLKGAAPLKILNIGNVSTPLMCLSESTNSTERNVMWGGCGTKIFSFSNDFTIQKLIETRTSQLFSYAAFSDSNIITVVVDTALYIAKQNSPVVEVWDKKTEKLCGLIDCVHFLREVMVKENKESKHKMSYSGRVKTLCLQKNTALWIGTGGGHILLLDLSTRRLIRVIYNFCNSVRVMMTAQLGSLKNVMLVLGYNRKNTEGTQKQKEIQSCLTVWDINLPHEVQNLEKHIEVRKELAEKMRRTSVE

[15] = target: Leucine-rich repeat serine/threonine-protein kinase 2 (Homo sapiens) (UniProt Q5S007); conditions: at 1 µM
[16] = system: Leucine-rich repeat serine/threonine-protein kinase 2 (Homo sapiens), Q5S007 [G2019S]; conditions: at 0.1 µM
Leucine-rich repeat serine/threonine-protein kinase 2 (Homo sapiens), Q5S007 [G2019S], sequence (Q5S007 whole entry G2019S): as the sequence (Q5S007 whole entry) above, with G2019S counted along it

[17] = system: Leucine-rich repeat serine/threonine-protein kinase 2 (Homo sapiens), Q5S007 [G2019S]; conditions: at 1 µM

SMILES | inhibition [1] [%] | inhibition [2] [%] | inhibition [3] [%] | inhibition [4] [%] | inhibition [5] [%] | inhibition [6] [%] | inhibition [7] [%] | inhibition [8] [%] | inhibition [9] [%] | inhibition [10] [%] | inhibition [11] [%] | inhibition [12] [%] | inhibition [13] [%] | inhibition [14] [%] | inhibition [15] [%] | inhibition [16] [%] | inhibition [17] [%]
COc1ccc(-c2nn3ncccc3c2-c2ccnc(Nc3cccc(C(F)(F)F)c3)n2)cc1 | 4.06 | 26.3 | 79.8 | -0.73 | 1.1 | 4.3 | 6.08 | 4.63 | 4.39 | -2.4 | -0.7 | 2.1 | 1.92 | 2.5 | 2.68 | 2.73 | -0.13
Nc1nccc(C#Cc2cncnc2Nc2ccc(OCc3cccc(F)c3)c(Cl)c2)n1 | 3.66 | -0.62 | 5.85 | 1.97 | 3.29 | 3.49 | 6.72 | 3.75 | 5.29 | -0.89 | -0.28 | 0.44 | 2.48 | 7.72 | 11.1 | 8.54 | 14
[O-][S+]1CCN(Cc2ccc(-c3ccc4ncnc(Nc5ccc(OCc6ccccc6)c(Cl)c5)c4c3)o2)CC1 | 2.86 | 6.47 | 39.1 | -3.44 | 1.8 | 3.08 | 3.86 | 2.34 | 3.29 | -1.87 | -0.7 | 0.32 | 0.82 | 1.07 | 2.89 | 4.21 | 4.96
COc1cccc(-n2nc(C)c3c(N/N=C(\C)c4ccncc4)ncnc32)c1 | 2.25 | 1.18 | 0.82 | 0.82 | 2.35 | 0.14 | -1.61 | 0.28 | -0.78 | -2.44 | -2.83 | -0.08 | 0.93 | 2.29 | 4.69 | 2.88 | 4.64
CS(=O)(=O)CCNCc1nc(-c2ccc3ncnc(Nc4ccc(OCc5cccc(C(F)(F)F)c5)cc4)c3c2)cs1 | 1.66 | 1.94 | 3.56 | 1.5 | 0.78 | 1.81 | 2.12 | 2.15 | -0.18 | 0.97 | -1.38 | 0.78 | 1.16 | 1.09 | 6.41 | 3.12 | 5.01
CN(C)CCCn1c(-c2nonc2N)nc2cnccc21 | 1.97 | 0.2 | 0.44 | 1.32 | 0.96 | 5.59 | 6.07 | 5.51 | 5.34 | 7.16 | 1.81 | 4.22 | 1.99 | 3.63 | 2.14 | 2.04 | 2.51
C[C@@H](Oc1cc(-n2cnc3ccc(OCC4CCN(C)CC4)cc32)sc1C(N)=O)c1ccccc1C(F)(F)F | 6.92 | 4.36 | 13.2 | -2.7 | -1.19 | -0.94 | -2.8 | -0.73 | 0.84 | 12.6 | 1.99 | 0.42 | 9.77 | 6.53 | 26.4 | 7.39 | 31
NS(=O)(=O)c1ccc(NC=C2C(=O)Nc3ccc4ncsc4c32)cc1 | 42.4 | 9.65 | 41.5 | 3.29 | 11.9 | 15.4 | 60.5 | 16.6 | 61.2 | 11.6 | -1.97 | 0.1 | 4.43 | 23.9 | 78.8 | 48.8 | 59.7
CCOc1nccc2c1nc(-c1nonc1N)n2CC | 5.64 | 2.27 | 6.31 | 2.73 | 1.9 | 2.88 | 2.64 | 3.44 | 2.45 | -1.34 | 1.42 | -2.37 | 1.89 | 3.98 | 8.96 | 5.55 | 11.8
Cc1ccc2c(-c3ccnc(Nc4ccc5c(c4)OCCO5)n3)c(-c3ccc(C(F)(F)F)cc3)nn2n1 | 2.41 | 6.79 | 46.8 | -2.2 | 1.38 | 0.83 | 1.14 | 0.62 | 1.44 | 4.51 | 1.48 | -0.63 | -0.5 | 2.01 | 2.22 | 2.87 | 3.58
Nc1nccc(-c2c(-c3ccc(F)cc3)ncn2CCCN2CCOCC2)n1 | 5.61 | 2.87 | 9.05 | -2.08 | 1.23 | 5.83 | 6.07 | 6.08 | 7.12 | 11.6 | 2.86 | 3.35 | 2.13 | 1.92 | 1.82 | 2.45 | 2.14
CN1CCN(C(=O)c2ccc(NC(=O)Nc3ccc(N(C)c4ccnc(Nc5ccc(CS(C)(=O)=O)cc5)n4)cc3)cc2)CC1 | 21.9 | 2.29 | 16.2 | 2.02 | 5.2 | 2.69 | 14.5 | 3.84 | 11.8 | 2.58 | -0.88 | 0.32 | 0.52 | 13.7 | 21.2 | 15.2 | 50.9
CS(=O)(=O)Nc1cccc(-c2ccc3c(NC(=O)C4CC4)n[nH]c3c2)c1 | 17.9 | 2.95 | 2.86 | 1.35 | 1.3 | 1.25 | 2.51 | 1.61 | 2.94 | 8.26 | 16.5 | 4.95 | 0.25 | 1.1 | 5.23 | 2.67 | 5.19
CCCN1CCCC(c2ccc(Nc3nc(Nc4cc(F)ccc4C(N)=O)c4cc[nH]c4n3)c(OC)c2)C1 (stereo not given) | 7.19 | 5.09 | 9.04 | 7.83 | 28.7 | 11.6 | 40.1 | 11.2 | 35.5 | 1.24 | -4.64 | 3.05 | 3.34 | 86.9 | 88.3 | 80.5 | 83.5
N#Cc1cccc(Nc2nccc(-c3cnn4ncccc34)n2)c1 | 47.8 | 5.64 | 37 | 3.19 | 13.3 | 19.5 | 65.2 | 18.8 | 65 | -0.47 | 0.47 | 4.11 | 15.1 | 4.57 | 19.8 | 7.72 | 40.4
